# Assay results: PubChem BioAssay
# Where “and” joins values, the source holds several entries; their conditions need not be identical. Equal values may be shown once. Calls of active or inactive are those of the source.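 Rule for the calls, unless noted: active = inhibition at or above 50% relative to wild type and mutant plate controls; inactive = inhibition below 50%.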
# How the values were obtained:
# [1] = inhibitors of TNFa-induced NFkB p65 translocation, primary screen, imaging, HUVEC, MLSMR starter and 10KST1 sets (AID 438;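 active = inhibition above 20% together with a positive visual image hit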;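 note: compound added about 3h40 before a 20 min TNFalpha stimulation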;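 for inhibition: signal is the nuclear over cytoplasmic p65 intensity ratio per well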); conditions: HUVEC TNFa-induced p65 nuclear translocation; cell count: measured here: nuclei count (cytotoxicity indicator), at 2.08 µM; inhibition: at 2 µM, stronger effect = higher value, 0% TNFa-plus-vehicle, 100% no-TNFa wells
# [2] = reduction of polyQ htt aggregates in cells – imaging, exon1htt(103Q)mCFP cells, high-content imaging, primary screen (AID 483;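 active = visual image review flags a hit and inhibition of aggregation exceeds 20%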;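 note: compound exposure lasted 3 days before fixation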;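 for nuclei count: percent of the per-plate median nuclei count of sample wells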); conditions: exon1htt(103Q)mCFP cell line, aggregate imaging, at 2 µM; inhibition of aggregation: stronger effect = higher value; nuclei count: measured here: cell count, toxicity
# [3] = endothelial E-selectin expression blockers – imaging, HUVEC, immunofluorescence, MLSMR starter and 10KST1 sets, primary screen (AID 487;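 active = visually confirmed hit in the image check and inhibition above 20%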;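 for inhibition: signal is fraction of cell area covered by stained E-selectin grains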;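 for nuclei count: 100% = median nuclei count of all wells on the same plate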); conditions: HUVEC TNFalpha-induced E-selectin immunofluorescence imaging, at 2 µM; inhibition: stronger effect = higher value; nuclei count: measured here: cell number, toxicity
# [4] = Primary imaging screen for DUSP6 inhibitors that restore phospho-Erk in transfected HeLa cells, chemical complementation (AID 609;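 active = compounds giving at least 50% inhibition in the cell-based MKP-3 phosphatase rescue imaging test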;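 for inhibition: phospho-Erk level distribution per well compared with pooled transfected vehicle control wells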); conditions: HeLa MKP-3 transfected, phospho-Erk imaging KS statistic, at 10 µM, cells stimulated with TPA for 15 min
# [5] = biological target: Dual specificity protein phosphatase 6 (Homo sapiens) (UniProt Q16828); assay: as above; conditions: HeLa MKP-3 transfected, phospho-Erk imaging KS statistic; at 10 µM; stronger effect = higher value; cells stimulated with TPA for 15 min
# Chain of Dual specificity protein phosphatase 6 (Homo sapiens) (Q16828 whole entry, looked up): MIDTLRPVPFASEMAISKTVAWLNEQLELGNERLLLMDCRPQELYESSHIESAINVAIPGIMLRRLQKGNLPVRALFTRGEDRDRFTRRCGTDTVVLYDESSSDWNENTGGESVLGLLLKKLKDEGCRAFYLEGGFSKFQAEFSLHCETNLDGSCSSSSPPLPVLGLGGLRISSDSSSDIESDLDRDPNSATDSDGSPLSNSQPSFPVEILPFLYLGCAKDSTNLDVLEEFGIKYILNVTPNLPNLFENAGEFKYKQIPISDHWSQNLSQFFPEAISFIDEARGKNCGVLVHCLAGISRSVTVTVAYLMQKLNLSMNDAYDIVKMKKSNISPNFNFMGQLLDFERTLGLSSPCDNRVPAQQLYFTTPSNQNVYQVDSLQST
# [6] = biological target: Voltage-gated potassium channel subunit beta-2 (Rattus norvegicus) (UniProt P62483); assay: inhibitors of rat Kvbeta2 reductase activity – biochemical, NADPH fluorescence, primary screen (AID 622;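 active = fluorescence slope higher than the sample average by over 3 SD, cut at about -0.22 in these data, passing the limit was not always enough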;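 note: slope of raw intensity against log time taken from 70 to 1610 s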); conditions: recombinant KvBeta, 4-cyanobenzaldehyde reduction, at 10 µM, stronger effect = higher value
# Chain of Voltage-gated potassium channel subunit beta-2 (Rattus norvegicus) (P62483 whole entry, looked up): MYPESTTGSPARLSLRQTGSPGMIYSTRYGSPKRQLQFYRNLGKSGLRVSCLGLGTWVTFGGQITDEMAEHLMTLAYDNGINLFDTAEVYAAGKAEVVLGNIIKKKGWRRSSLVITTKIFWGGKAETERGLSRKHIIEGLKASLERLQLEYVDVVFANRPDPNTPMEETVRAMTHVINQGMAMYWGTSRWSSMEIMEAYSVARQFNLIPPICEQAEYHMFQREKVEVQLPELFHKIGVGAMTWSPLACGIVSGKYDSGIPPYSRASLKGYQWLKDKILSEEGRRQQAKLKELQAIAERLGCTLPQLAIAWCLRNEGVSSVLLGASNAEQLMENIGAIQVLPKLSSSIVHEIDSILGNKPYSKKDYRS
# [7] = biological target: Voltage-gated potassium channel subunit beta-2 (Rattus norvegicus) (UniProt P62483); assay: enhancers of rat Kvbeta2 NADPH turnover – biochemical, NADPH fluorescence, primary screen (AID 623;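 active = NADPH fluorescence slope more negative than the mean of all samples by about 3 SD, 99.7% confidence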;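 note: fluorescence intensity change per second fitted from 20 to 320 s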); conditions: Recombinant KvBeta, NADPH fluorescence decrease slope, 10 min; at 10 µM; stronger effect = lower value
# [8] = biological target: Alpha-2C adrenergic receptor (Homo sapiens) (UniProt P18825); assay: compounds altering alpha2C-coupled GIRK flux – cell-based, HEK293 alpha2C/GIRK1/2, thallium flux, primary screen (AID 624;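 active = fluorescence slope after compound addition differing from the mean of all screened samples at 99.7% confidence, in either direction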;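 note: slope of fluorescence ratio to pre-addition baseline per second over 15 to 24 s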); conditions: thallium flux BTC fluorescence, at 10 µM, actives lie on both sides
# Chain of Alpha-2C adrenergic receptor (Homo sapiens) (P18825 whole entry, looked up): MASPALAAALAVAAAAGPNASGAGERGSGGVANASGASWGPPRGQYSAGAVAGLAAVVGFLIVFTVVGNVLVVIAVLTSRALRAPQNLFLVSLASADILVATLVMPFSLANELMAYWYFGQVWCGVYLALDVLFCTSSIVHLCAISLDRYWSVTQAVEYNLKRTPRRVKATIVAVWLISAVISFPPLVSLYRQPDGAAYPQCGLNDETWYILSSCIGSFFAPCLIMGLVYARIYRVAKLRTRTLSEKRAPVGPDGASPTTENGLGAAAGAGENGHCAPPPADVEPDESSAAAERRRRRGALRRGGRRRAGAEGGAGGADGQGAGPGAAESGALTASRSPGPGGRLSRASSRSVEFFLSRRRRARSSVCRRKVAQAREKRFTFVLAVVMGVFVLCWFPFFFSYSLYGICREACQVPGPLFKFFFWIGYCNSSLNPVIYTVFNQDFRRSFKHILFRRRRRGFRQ
# [9] = inhibitors of larval lipid processing in zebrafish, primary screen, whole organism, PED6 fluorescence, gall bladder and intestine (AID 686;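 active = a full or partial loss of lipid-probe fluorescence in the fish gall bladder, intestine or both, judged by eye; inactive = no fluorescence loss, or compound toxic to the fish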;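 note: larvae 5 to 7 days old with five fish per well; signal comes from phospholipase A2 cleavage of quenched PED6 carried via bile; overnight exposure to compound and PED6 before scoring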); conditions: Zebrafish larvae PED6 lipid processing, fluorescence scoring; screened at 20 µM (by protocol)
# [10] = loss of swimming-algae plug formation – whole organism, Chlamydomonas reinhardtii, WT vs cilia-less mutant, absorbance, 96-well, primary screen (AID 463189); conditions: Chlamydomonas reinhardtii gravitaxis, OD600 absorbance, 2 days; at 10 µM; stronger effect = higher value;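 note: 0% = wild type cc124 cells in DMSO and 100% = ciliumless bld1 mutant cells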
# [11] = blockers of RIG-like receptor reporter activation – cell-based, Sendai virus stimulus, luciferase, 10K MLSCN set, TLR/RLR signaling modifier project, primary screen (AID 602276;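 active = inhibition at or above 50% at 10 µM; inactive = inhibition below 50%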;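 note: firefly luciferase from ISG56 promoter only with Renilla not read in this screen; 0% = Sendai virus plus DMSO and 100% = medium plus DMSO without virus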); conditions: HEK293 RL24 IRF3 luciferase reporter, at 10 µM, stronger effect = higher value
# [12] = TLR3 IRF3 reporter activation blockers – cell-based, poly I:C stimulus, luciferase, 10K MLSCN set, primary screen (AID 602277;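 active = inhibition of the reporter signal at or above 50%; inactive = inhibition below 50%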); conditions: HEK293-TLR3 RL24 IRF3 luciferase reporter, at 10 µM, stronger effect = higher value
# [13] = measured here: cell density z-score
# [14] = measured here: nuclear c-Myc green intensity z-score
# [15] = measured here: nuclear pErk red intensity z-score, stronger effect = higher value
Structure (SMILES),cell count [1],inhibition [1],inhibition of aggregation [2],nuclei count [2] [%],inhibition [3],nuclei count [3] [%],"z-score [4, 13]","z-score [4, 14]","z-score [4, 15]",inhibition [5],fluorescence slope [6],NADPH fluorescence slope [7],slope [8],outcome [9],inhibition [10],inhibition [11],inhibition [12]
O=C1N[C@@H](Cc2cnc[nH]2)C(=O)N2CCC[C@@H]12,563,-1.5% (inactive),17.2% (inactive),95.1,-32% (inactive),119,-1.25,0.0399,-0.395,-0.493% (inactive),-0.516 (inactive),-4.6e-05 (inactive),0.0041 (inactive),inactive,10.3% (inactive),16.7% (inactive),33.3% (inactive)
CCC(=O)Oc1ccc(/C(CC)=C(\CC)c2ccc(OC(=O)CC)cc2)cc1,550,-4.1% (inactive),3.5% (inactive),97.5,-13.5% (inactive),127,-0.723,0.714,1.03,3.45% (inactive),-0.443 (inactive),-5.7e-05 (inactive),0.00761 (inactive),inactive,9.5% (inactive),11.1% (inactive),42.9% (inactive)
CCCCC[C@H](O)/C=C/[C@@H]1[C@@H](CCCCCCC(=O)O)[C@@H](O)C[C@H]1O,594,-7.7% (inactive),9% (inactive),106,-80.7% (inactive),114,-0.368,0.536,-0.971,7.39% (inactive),-0.458 (inactive),-4e-05 (inactive),0.00481 (inactive),inactive,-6.66% (inactive),11.4% (inactive),33.8% (inactive)
O=C(O)c1ccc(COc2c(F)c(F)c(F)c(F)c2F)o1,492,-12.2% (inactive),-42.8% (inactive),99.6,-83.7% (inactive),129,0.991,-1.28,-0.83,-3.5% (inactive),-0.433 (inactive),-0.000148 (inactive),0.00486 (inactive),inactive,-7.74% (inactive),-5.03% (inactive),-6.07% (inactive)
CN(C(=O)C(Cl)Cl)c1ccc(OC(=O)c2ccco2)cc1,579,-1.8% (inactive),-17.3% (inactive),101,-123% (inactive),112,0.253,-0.205,-0.332,15.3% (inactive),-0.508 (inactive),-6.7e-05 (inactive),0.00492 (inactive),inactive,-2.16% (inactive),21.3% (inactive),44.8% (inactive)
CC(=O)OCC(=O)[C@@]1(O)CC[C@H]2[C@@H]3CCC4=CC(=O)CC[C@]4(C)[C@H]3[C@@H](O)C[C@@]21C,652,2.9% (inactive),-9.2% (inactive),82.8,-99.5% (inactive),121,-2.38,1.32,1.76,10.2% (inactive),-0.454 (inactive),-5.2e-05 (inactive),0.00445 (inactive),inactive,17.2% (inactive),2.51% (inactive),28.7% (inactive)
Oc1ccc(/C=C/c2cc(O)cc(O)c2)cc1,597,2.2% (inactive),6% (inactive),98.6,-78% (inactive),118,-1.5,-0.867,1.21,14.6% (inactive),-0.411 (inactive),-0.000101 (inactive),0.00434 (inactive),inactive,3.52% (inactive) and 10.8% (inactive),-39.2% (inactive),-231% (inactive)
COc1cccc(-c2nnc3sc(-c4ccc(C)cc4)nn23)c1,634,3.3% (inactive),11.6% (inactive),77.9,-24.2% (inactive),121,-0.746,-0.965,1.01,-4.27% (inactive),-0.414 (inactive),-0.000137 (inactive),0.00537 (inactive),inactive,5.03% (inactive),2.84% (inactive),34.9% (inactive)
Fc1ccc(C2C3=C(Nc4ncnn42)c2ccccc2OC3c2ccncc2)cc1 (stereo not drawn),363,1.7% (inactive),2.1% (inactive),113,-83.1% (inactive),136,0.971,-0.105,1.45,21.4% (inactive),-0.41 (inactive),-0.000137 (inactive),0.00729 (inactive),inactive,-7.08% (inactive),17.4% (inactive),19.3% (inactive)
C(=C\c1ccccc1)/CN1CCN(C(c2ccccc2)c2ccccc2)CC1,635,-9.5% (inactive),-21.5% (inactive),107,-95.1% (inactive),131,0.835,-0.254,0.957,11.3% (inactive),-0.448 (inactive),-6.1e-05 (inactive),0.00492 (inactive),inactive,126% (active) and 125% (active),9.39% (inactive),26.9% (inactive)
COC(=O)Nc1nc2ccc(Sc3ccccc3)cc2[nH]1,678,4.6% (inactive),9.4% (inactive),103,-3.1% (inactive),76.4,-0.13,0.104,-0.162,-5.24% (inactive),-0.475 (inactive),-5.5e-05 (inactive),0.00514 (inactive),inactive,-5.89% (inactive),43% (inactive),-12.9% (inactive)
NC(=O)OCC(COC(N)=O)c1ccccc1,615,-7.6% (inactive),-2.4% (inactive),114,-22.5% (inactive),108,1.02,-0.593,-0.701,3.45% (inactive),-0.44 (inactive),-3.1e-05 (inactive),0.00508 (inactive),inactive,-4.89% (inactive) and -8.93% (inactive),17.5% (inactive),34.3% (inactive)
CCCCCC#CCC#CCC#CCC#CCCCC(=O)O,542,-10.5% (inactive),-23.3% (inactive),92.5,-39.3% (inactive),127,-0.772,0.757,0.0999,-0.493% (inactive),-0.461 (inactive),-0.000212 (active),0.00468 (inactive),inactive,2.88% (inactive),11% (inactive),33.2% (inactive)
CCCCCCCC(=O)OCC(=O)[C@@]1(O)CC[C@H]2[C@@H]3CCC4=CC(=O)CC[C@]4(C)[C@H]3[C@@H](O)C[C@@]21C,531,-8.2% (inactive),-25.1% (inactive),92.7,3.4% (inactive),107,-0.552,-1.25,-0.122,-8.38% (inactive),-0.503 (inactive),-5.1e-05 (inactive),0.0075 (inactive),inactive,-10.8% (inactive),15.2% (inactive),49.5% (inactive)
O=C1CSC(=Nc2ccc(O)cc2)N1c1ccc(O)cc1,380,-9.5% (inactive),3.6% (inactive),95.8,-49.6% (inactive),92.5,1.48,1.47,-2.2,9.82% (inactive),-0.463 (inactive),-0.000339 (inactive),0.00571 (inactive),inactive,-9.81% (inactive),17.9% (inactive),25% (inactive)
C[C@]12CC[C@@H]3c4ccc(OS(=O)(=O)O)cc4CC[C@H]3[C@@H]1CCC2=O,725,-2.6% (inactive),1.7% (inactive),98.9,-120% (inactive),121,1.77,-0.742,-1.13,1.48% (inactive),-0.507 (inactive),-4.6e-05 (inactive),0.00404 (inactive),inactive,2.37% (inactive),11.2% (inactive),25.7% (inactive)
C1CCC(C(CC2CCCCN2)C2CCCCC2)CC1 (stereo not drawn),585,4.5% (inactive),-15.7% (inactive),101,0.5% (inactive),138,0.673,1.64,0.659,8% (inactive),-0.498 (inactive),-1.1e-05 (inactive),0.0027 (inactive),inactive,162% (active),33.8% (inactive),36.5% (inactive)
NC(CO)C(=O)NNCc1ccc(O)c(O)c1O (stereo not drawn),571,-9.9% (inactive),-16.9% (inactive),117,-52.2% (inactive),124,0.364,0.175,-0.65,3.45% (inactive),-0.466 (inactive),-6.2e-05 (inactive),0.00539 (inactive),inactive,-0.599% (inactive) and -9.6% (inactive),8.18% (inactive),29.4% (inactive)
CCOc1ccc(CSC(CC(=O)O)C(=O)O)cc1 (stereo not drawn),670,-12.9% (inactive),18.1% (inactive),98.8,-17.6% (inactive),137,-0.325,-0.101,1.94,-6.86% (inactive),-0.356 (inactive),-2.7e-05 (inactive),0.00455 (inactive),inactive,2.66% (inactive),13.1% (inactive),29.3% (inactive)
